High-throughput results as filed in PubChem BioAssay.
Most compounds without a hit are left out; they make up all but 12% or so of the library.
RORg inh – blocks mouse ROR gamma transcriptional activity; P51450; Drosophila S2 Gal4-RORgamma UAS-luciferase reporter, 20 h; Potency, µM (top dose mostly 53.6 µM), for inactives: top-dose activity change, negative = inhibition, hits mostly inhibitors; 310,000 compounds, 5.4% hits; AID 2551; further: nearly all actives have a fitted effect of over 60% in size
Target sequence (P51450 whole entry, looked up, the tested form may be a part): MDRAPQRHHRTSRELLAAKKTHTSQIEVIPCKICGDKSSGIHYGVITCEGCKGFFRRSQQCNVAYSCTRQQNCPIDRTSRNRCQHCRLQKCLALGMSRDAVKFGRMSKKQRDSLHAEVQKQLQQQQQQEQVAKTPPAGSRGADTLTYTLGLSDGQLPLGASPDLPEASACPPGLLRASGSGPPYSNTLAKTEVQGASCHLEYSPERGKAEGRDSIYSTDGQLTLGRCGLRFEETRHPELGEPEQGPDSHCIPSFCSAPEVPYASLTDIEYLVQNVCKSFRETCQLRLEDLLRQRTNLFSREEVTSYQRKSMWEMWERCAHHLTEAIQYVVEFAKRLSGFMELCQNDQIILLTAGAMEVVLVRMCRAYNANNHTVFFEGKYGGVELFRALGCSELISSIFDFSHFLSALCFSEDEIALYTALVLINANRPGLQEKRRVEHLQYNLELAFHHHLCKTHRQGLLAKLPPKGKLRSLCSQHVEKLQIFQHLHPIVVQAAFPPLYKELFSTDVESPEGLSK
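Drosophila S2 cells stably expressing Gal4-DBD/mouse RORγ fusion under metallothionein promoter plus UAS-luciferase; compound 1 h, then 700 uM CuSO4 induction for 20 h at ambient temperature; inhibition read as reduced luminescence.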
ALDH1A1 inh – blocks purified human ALDH1A1 activity. 220,000 compounds, 7.3% hits. Potency, µM (titrated, usually from 75.3 µM), for the others: at the highest dose activity, negative = inhibition, most hits filed as inhibitors. AID 1030. P00352. Purified ALDH1A1, NADH fluorescence, propionaldehyde substrate; active means well fitted inhibition curve with a large enough effect, not every such curve was filed as active; inconclusive means small, poorly fitted or top-dose-only effect, or another doubt; inactive means no such curve, though single readings can be large or run the other way;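 further: plate controls were no enzyme wells and a reference inhibitor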
Gal4-VP16 FLuc – Gal4-VP16 reporter inhibition counter-screen | Drosophila S2 Gal4-VP16 UAS-luciferase, luminescence, 20 h | Potency, µM (titrated, usually from 53.6 µM), for inactives: at the top dose activity, negative = inhibition, most hits filed as inhibitors | 310,000 compounds, 3.5% hits;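 further: Gal4-VP16 expression switched on by copper sulfate through the metallothionein promoter; nearly all actives have a fitted effect of over 50% in size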
PLK1 PBD inh – inhibitors of human PLK1 polo-box domain binding; Plk1 PBD binding of FITC phosphopeptide, fluorescence polarization; Potency, µM, for the others: max response, negative = inhibition, hits mostly inhibitors; 360,000 compounds, 2.8% hits; AID 720504; further: series mostly up to about 57 µM; nearly all actives have a fitted effect of over 65% in size
Sfp PPTase inh – inhibitors of Bacillus subtilis Sfp phosphopantetheinyl transferase; Biochemical Sfp PPTase activity, qHTS; Q9F4F7; AID 1490; 310,000 compounds, 3.5% hits; Potency, µM, for the others: largest response in the series, negative = inhibition, hits mostly inhibitors;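 further: the enzyme is Sfp with the accession as filed and its product quenches rhodamine fluorescence; 0% = enzyme reaction without inhibitor and -100% = no enzyme wells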
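With Hepes-Na pH 7.6 buffer containing 10 mM MgCl2, Sfp (15 nM) modified BHQ-2-YbbR (12.5 uM) using rhodamine-CoA (5 uM). Two reads 30 minutes apart at 525/598 nm yielded each well's rate.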
Active calls of the source: *; ? = inconclusive; · = not tested or not shown; [ ] = another dose, or the depositor's remark. Unless noted, the call rests on the fitted dose curve; in most records, active means well fitted curve in the direction sought with a large enough effect; inconclusive means small, poorly fitted or top-dose-only effect, or another doubt; inactive means no such curve, though single readings can be large; an effect the other way counts as inactive or inconclusive. Unless noted, on the % scale 0 is the no-effect control and ±100 the full control effect; potency means the concentration at half of the fitted maximal effect.

SMILES | RORg inh | ALDH1A1 inh | Gal4-VP16 FLuc | PLK1 PBD inh | Sfp PPTase inh
COc1ccc(/C=N\N2CCN(Cc3ccccc3Cl)CC2)cc1 | 6% | · | -12% | 6% | 79µM*
C/C(Cn1cnc([N+](=O)[O-])n1)=N\NC(=O)c1ccccc1 | 22% | -9% | 23% | -6% | -8%
CC1CCN(C(=O)c2ccc3c(c2)C(=O)c2ccccc2-3)CC1 | · | · | · | -8% | ·
N#CC(C#N)=C(N)/C(C#N)=C/c1ccc(O)cc1 | · | 2.2µM* | · | · | ·
COc1ccc(S(=O)(=O)NCc2ccc(C(=O)N3CCN(Cc4ccccc4)CC3)cc2)cc1 | 7% | · | 1% | -15% | 11%
O=C(CSC(=S)N1CCCCC1)c1ccccc1 | ? | 32µM* | ? | -12% | -5%
CCCn1c(SCC(=O)NC(=O)NCc2ccco2)n[nH]c1=O | 27% | -14% | 4% | · | 22µM*
O=C(c1cccc(S(=O)(=O)NCc2ccccc2)c1)N1CCN(Cc2ccccc2)CC1 | 31% | 18µM* | 0% | 3% | 18%
CCCCN(CCCC)C(=S)N/N=C/c1c(C)[nH]n(-c2ccccc2)c1=O | 1.6µM* | 5µM* | 5µM* | -21% | -5%
CC1(C)CC(=O)C=C(c2n[nH]nc2C2CCCCC2)C1 | · | · | · | 0% | ·
N#Cc1cnc(NN)nc1 | -25% | ? | 11% | -11% | 6.3µM*
C#Cc1ccc(NC(=O)C2(C)CCN2C(=O)Cc2ccc(C(C)C)cc2)cc1 (centres undefined) | · | · | · | 4% | ·
Cc1ccc(-n2nc3ccc(NC(=S)NC(=O)/C=C/c4ccco4)cc3n2)cc1 | 3.2µM* | 3% | ? | -5% | 5%
NC(=O)CCC(NS(=O)(=O)c1ccc(Cl)cc1)C(=O)NCC1CCCCC1 (centres undefined) | 40% | · | 3% | 11µM* | -1%
Clc1ccc(-c2nnc3sc(-c4ccccn4)nn23)cc1 | -8% | 14% | 1% | · | 11%
Cc1cc(C(=O)COC(=O)c2ccc[nH]c2=O)c(C)n1C | ? | -2% | ? | 0% | -4%
CS(=O)(=O)N1CCc2cc(-c3csc(NC(=O)C(c4ccccc4)c4ccccc4)n3)ccc21 | 23% | ? | 14% | -16% | 10%
CC(=O)c1cccc(NS(=O)(=O)c2ccc3c(c2)oc(=O)n3C)c1 | -12%[0.365 µM] | 22µM* | · | -5% | -15%
CC1(C(=O)NCc2ccccc2)CSCC(=O)N1C1CC1 (centres undefined) | · | · | · | -11% | ·
C=CCn1c(CNS(=O)(=O)c2ccc(F)cc2)n[nH]c1=S | -14% | · | 1% | 0% | -15%
CC(C)(C)S(=O)(=O)/C(C#N)=C/c1cccn1S(=O)(=O)c1ccccc1 | · | · | · | 1% | ·
CCOC(=O)Cc1csc(NC(=O)CCS(=O)(=O)Cc2ccccc2)n1 | 10% | 20µM* | 10% | -7% | 15%
COCCn1c(=NC(=O)CCS(=O)(=O)c2ccccc2)sc2cc(C(=O)OC)ccc21 | -29% | · | 2% | 1% | 6%
CC1(C)CC(=O)C=C(c2ccc(-c3cnn(Cc4ccccc4)c3)cc2)C1=O | · | · | · | -1% | ·
Cc1c(C(=O)NCc2ccco2)sc(=O)n1Cc1ccc(S(C)(=O)=O)cc1 | · | · | · | -2% | ·
Cc1cccc(-n2c(SCC(=O)Nc3ccc4c(c3)OCO4)nnc2-c2ccoc2C)c1 | 2µM* | ? | ? | -5% | -4%
O=C(c1nnsc1S(=O)c1ccc(Cl)cc1)N1CCOCC1 (centres undefined) | 1.1µM* | 7.1µM* | 3.5µM* | 1.1µM* | 56µM*
O=C(Nc1ccc2c(c1)OCO2)C1CCN(C(=O)c2ccc(Br)cc2)CC1 | 17% | ? | -3% | -6% | 5%
CN1CCc2c(sc3c2c(=O)n(-c2ccccc2)c2nnc(SCc4ccc(F)cc4)n32)C1 | · | · | · | 4% | ·
S=c1nc(C2CC2)n(-c2ccccc2)[nH]1 | 7.9µM* | · | ? | -20% | ?
